Test results as given in PubChem BioAssay (NCI).
“And” between values parts separate entries of the source, which are not always exact repeats. Identical values can stand only once. The panel holds about 83,000 compounds, 20% with a hit somewhere; the sample as a whole holds those more often.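 Treatment: one concentration, 48 hours, 96-well format. Scoring: percent growth, with anything below 10 considered active.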 Unmarked numbers belong to inactive results. The source made the active and inactive calls.

test system: NCI-H322M lung; assay: NCI-60 one-dose screen, 48 h (100 = growth as untreated, 0 = no growth, -100 = all killed); conditions: 10 µM unless noted

Row | Compound | growth
1 | Cc1ccc(-c2nc(C#N)c(S(=O)(=O)N(C)C)o2)cc1 | 91.1%
2 | COCCn1cc(-c2nc(-c3cn(CCOC)c4ncccc34)cs2)c2ccccc21 | 59.2%
3 | Nc1nc2ccccc2c2c(=O)c3ccc(Cl)cc3sc12 | 103%
4 | CC[C@]1(O)CC2CN(CCc3c([nH]c4ccccc34)C(C(=O)OC)(c3cc4c(cc3OC)N(C=O)[C@H]3[C@@](O)(C(=O)OC)[C@H](OC(C)=O)[C@]5(CC)[C@@H]6C[C@@H]6CN6CC[C@]43[C@@H]65)C2)C1 (some centres undefined) | 73.9%
5 | CN1CCN(CCCN2c3ccccc3Sc3ccc(Cl)cc32)CC1 | 93.1%
6 | Nc1ncc(-c2ccc3ncnc(N4CCc5ccc(Cl)cc54)c3c2)cc1C(F)(F)F | 7.25% (active)
7 | CC(C)(C)c1cc(NC(=O)Nc2ccc(-c3cn4c(n3)sc3cc(OCCN5CCOCC5)ccc34)cc2)no1 | 34.9% and 54.5%
8 | CC1(Cc2ccccc2)CC2=C(C(=O)O1)C(c1ccccc1)NC(=O)N2 (centres undefined) | 98.6%
9 | COc1cc(C=O)ccc1Oc1ccc([N+](=O)[O-])cc1[N+](=O)[O-] | 104%
